Screening data: PubChem, National Center for Advancing Translational Sciences (NCATS)
TDP1 cell noCPT: qHTS for Inhibitors of human tyrosyl-DNA phosphodiesterase 1 (TDP1): qHTS in cells in absence of CPT; AID 686978, 2013; Potency, µM (doses to about 46.2 µM), for inactives: top-dose activity change, negative = growth inhibition, actives largely listed as inhibitors; 420,000 tested, 15% active; DT40 Tdp1-/- hTDP1 cells, no CPT, ATP luminescence, 48 h; note: potency is the fitted concentration of half-maximal effect; nearly all actives have a fitted effect of over 55% in size
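Growth of hTDP1-complemented DT40 Tdp1-knockout cells is measured by ATP luminescence after at least 48 hr compound exposure at 37 °C, with DMSO substituting for the 20 nM CPT used in the parallel screen.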
TDP1 cell CPT: DT40-hTDP1 cell growth loss with CPT; Potency, µM (top dose mostly 46.2 µM), for the others: top-dose activity change, negative = growth inhibition, most hits filed as inhibitors; chicken DT40 Tdp1-/-;hTDP1 cells + 20 nM CPT, ATP luminescence, 48 h; 420,000 tested, 12% active; AID 686979; note: potency is the fitted concentration of half-maximal effect; nearly all actives have a fitted effect of over 55% in size
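Chicken DT40 Tdp1-/- cells complemented with human TDP1, 400 cells/well, exposed to compounds plus 20 nM camptothecin for at least 48 h at 37 C; viability read as ATP content by CellTiter-Glo luminescence.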
HT1080 IDH1KD tx: kills HT-1080 cells with IDH1 knockdown; 360,000 tested, 2% active; AID 686971; HT-1080 IDH1 knockdown viability, ATP luminescence, 48 h; Potency, µM (series often up to 46.1 µM), without a hit: at the highest dose activity, negative = toxicity, most hits filed as cytotoxic;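 note: potency is the fitted concentration of half-maximal effect; 0% = DMSO wells and -100% = cell-free medium wells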
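Luminescent ATP read-out (CellTiter-Glo, 10 min at room temperature) after 48 h compound exposure at 37 °C gave viability of IDH1-knockdown HT-1080 cells. Activity was normalised to DMSO and cell-free wells, then fitted as concentration-response curves.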
HT1080NT lethal: kills 2HG-producing HT-1080-NT fibrosarcoma cells; HT-1080-NT fibrosarcoma viability, CellTiter-Glo ATP luminescence, 48 h; Potency, µM (doses to about 46.1 µM), for inactives: top-dose activity, negative = less viability, usual class: cytotoxic; 360,000 tested, 1.6% active;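 note: NT is the 2HG producing partner of a matched IDH1 knockdown line; potency is the fitted concentration of half-maximal effect; 0% = DMSO-treated cells and -100% = media-only wells without cells; nearly all actives have a fitted effect of over 55% in size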
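Read-out is CellTiter-Glo luminescence after 10 minutes at room temperature, following 48 hours' compound treatment of HT-1080-NT cells (750 cells/well, RPMI, 5% FBS, 37 degrees C).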
IL1B secr inh: inflammasome signaling inhibition, IL-1 beta readout | THP-1 LPS/ATP IL-1B secretion, AlphaLISA, 16 h; active compounds read low | activity change, % at 57.5 µM | 360,000 tested, 4.7% active | AID 743279; in the data active = activity change below about -50%; inconclusive = mostly about -30% to -49%
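THP-1 cells pretreated 1 hr with compounds (up to 57.5 uM final), then stimulated with LPS (250 ng/mL final) plus ATP (1.25 mM final); secreted IL-1B measured by AlphaLISA after 16 hr, decreased signal indicating inhibition.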
Active calls of the source: *; ? = inconclusive; / = no result given. Only some compounds are listed: those with a hit (about 19% of all), similar ones and a draw of the others. Unless noted, calls come from the whole dose curve; as a rule, active = well fitted curve in the direction sought with a large enough effect; inconclusive = small, poorly fitted or top-dose-only effect, or another doubt; inactive = no such curve, though single readings can be large; an effect the other way counts as inactive or inconclusive. Unless noted, % is set by controls: 0 for no effect and ±100 for the full control effect.

SMILES	TDP1 cell noCPT	TDP1 cell CPT	HT1080 IDH1KD tx	HT1080NT lethal	IL1B secr inh
C[C@@H]1CN([C@@H](C)CO)S(=O)(=O)c2ccc(Br)cc2O[C@@H]1CN(C)C(=O)c1ccccn1	4%	19%	6%	5%	-16
Cc1ccc(S(=O)(=O)NCC(=O)NCCc2c[nH]c3ccccc23)cc1C	?	?	-17%	-10%	-1
O=C1/C(=C/c2ccccc2F)SC(=S)N1CC(=O)N1CCCCC1c1cccnc1 (stereo not drawn)	3.7µM*	3.7µM*	-10%	-2%	-61*
O=C(O)c1nn2c(C(F)(F)F)cc(-c3cccs3)nc2c1Cl	?	-23%	21%	4%	-8
O=S(=O)(Nc1ccccc1O)c1ccc(Cl)nc1	13%	-12%	3%	2%	30
Cc1cc(C)c(NC(=S)NC(=O)c2ccccc2)cc1C	8.2µM*	21µM*	?	1%	3
Cc1[nH][nH]c(=O)c1C(c1c(C)[nH][nH]c1=O)c1cn(Cc2ccc(F)cc2)c2ccccc12	5.2µM*	6.5µM*	?	-29%	-101*
Cc1ccn2c(Nc3ccccc3)c(-c3ccccn3)nc2c1	2.6µM*	4.6µM*	?	-22%	98
CC(C)(C)C1CCC(=NNC(=O)C(=O)NC2CCCCC2)CC1 (stereo not drawn)	?	-23%	-3%	0%	31
Cc1ccc(N(CC(O)Cn2c3ccccc3c3ccccc32)S(=O)(=O)c2ccc(F)cc2)cc1 (stereo not drawn)	21µM*	?	/	/	/
O=C(Cc1ncc(C(F)(F)F)cc1Cl)NCc1ccco1	-17%	-21%	22%	15%	13
CCOc1ccc(/C=C2/Sc3ccc(C(=O)N4CCOCC4)cc3N(C)C2=O)cc1OC	16µM*	?	?	-16%	-62*
CC(NC(=O)C(c1ccccc1)c1ccccc1)C(=O)N1CCCCC1 (stereo not drawn)	-24%	-8%	-1%	0%	-28
O=C1CN(C(=O)c2cc([N+](=O)[O-])ccc2Cl)C(c2ccc(F)cc2)c2cc(F)ccc2N1 (stereo not drawn)	15µM*	?	-1%	-9%	0
CN(c1ccccc1)S(=O)(=O)c1cccc(NC(=O)C2CC(=O)N(Cc3ccccc3)C2)c1 (stereo not drawn)	21µM*	16µM*	-1%	0%	-22
COCCNC(=O)c1cc2c(c(-c3cccc(-c4cccc(OC)c4)c3)n1)[C@H](CCO)N(S(=O)C(C)(C)C)C2 (stereo partly drawn)	?	?	1%	-3%	-20
Cc1nc2ccc(C(=O)NCCCn3ccnc3)cn2c1N(C)CC1CCCCC1	?	?	-30%	-28%	?
CC1CN(S(=O)(=O)c2cccc(C(=O)N3CCC(C(N)=O)CC3)c2)CC(C)O1 (stereo not drawn)	-5%	-22%	13%	4%	7
CCn1cc(C(=O)NCc2cccc(F)c2)c(=O)c2cc(F)c(N3CCN(C(=O)c4ccco4)CC3)cc21	8.2µM*	5.8µM*	23µM*	13µM*	-54*
CCOc1ccc(OCC)c(NC(=O)CN(c2ccc(C)cc2)S(=O)(=O)c2c(C)noc2C)c1	23µM*	?	9%	0%	-8
COc1ccc(-c2nc3sc(CCNC(=O)c4cc(Cl)ccc4OC)c(C)n3n2)cc1	13µM*	16µM*	/	/	/
Cc1ccc(Cn2c(C(=O)O)c(CNCc3ccccc3Cl)c3ccc(C)cc32)cc1	?	23µM*	/	/	/
CCN(CC)C(=O)C1CCCN(c2ccc([N+](=O)[O-])cc2[N+](=O)[O-])C1 (stereo not drawn)	?	-15%	-2%	-1%	-2
O=C(c1ccccc1F)N1CCN(c2ccc([N+](=O)[O-])c(NCC3CCCO3)c2)CC1 (stereo not drawn)	18µM*	?	-1%	-3%	-17
CCOc1ccc(C(=O)OCC(=O)Nc2ccc(SC(F)F)cc2)cc1OCC	-21%	-20%	-2%	-1%	0
SMILES	TDP1 cell noCPT	TDP1 cell CPT	HT1080 IDH1KD tx	HT1080NT lethal	IL1B secr inh
Cc1ccc(-c2nnc(Nc3ccc(O)cc3)c3ccccc23)cc1S(=O)(=O)N1CCCCC1	18µM*	7.3µM*	/	/	/
COc1cccc(NS(=O)(=O)c2cc(-c3cnc(C4CC4)o3)ccc2C)c1	0.58µM*	0.92µM*	/	/	/
Oc1ccc(-c2cnc3c(Nc4cccc(OC(F)(F)C(F)F)c4)nccn23)cc1	?	?	?	?	19
Nc1ccc(N2CCCC2)c(S(=O)(=O)Nc2cccc(C(F)(F)F)c2)c1	29µM*	?	0%	-1%	?
CNc1nc(N)c([N+](=O)[O-])c(N2CCCCCC2)n1	16%	0%	-2%	0%	-18
CC(C)C[C@@H](CN)NC(=O)c1nc[nH]c1C(=O)N[C@@H](CC(=O)O)C(=O)CNC[C@H](C)NC(=O)c1nc[nH]c1C(=O)N[C@@H](CC(=O)O)C(=O)O	-1%	-22%	1%	0%	7
Cc1cc(NC(=O)OC(C)(C)C)c(-n2nnnc2C(C(=O)c2ccccc2)N2CCOCC2)cc1C (stereo not drawn)	-29%	-22%	11%	14%	16
CC(C)Nc1nc(NCCN2CCNC2=O)c2sccc2n1	-1%	10%	0%	13%	34
C/C(CC(=O)Nc1ccccn1)=N\NC(=O)c1ccc2ccccc2c1	1%	8%	-16%	-3%	37
O=C1CN(C(=O)c2cc3ccccc3oc2=O)C(c2ccc(F)cc2)c2cc(F)ccc2N1 (stereo not drawn)	-15%	?	-8%	3%	-13
Cn1c2c(c(=O)n(C)c1=O)CS(=O)c1ccccc1N2 (stereo not drawn)	1%	-17%	6%	4%	33
COc1ccc(-c2nc(C#N)c(N3CCCCCC3)o2)cc1OC	11µM*	15µM*	-4%	-3%	-30
COc1ccccc1CNC(=O)c1ccc(N2Cc3cccc(OC)c3Oc3ncccc32)s1	12µM*	15µM*	/	/	/
COc1cccc(C(C)=NNc2ccc([N+](=O)[O-])cc2[N+](=O)[O-])c1OC	21µM*	?	2%	9%	11
Cc1ccc(C(=O)c2oc3ccccc3c2NC(=O)c2cc(-c3ccc(Cl)cc3)on2)cc1	-4%	10%	/	/	/
COc1cc(NC(=O)CCC(=O)N2CCN(S(=O)(=O)c3ccc(C)cc3)CC2)cc(OC)c1	-20%	-1%	-4%	-10%	-1
CCC(=O)Nc1ccc(NC(=O)CSc2nnnn2Cc2ccccc2)cc1C	5%	13%	-1%	2%	16
O=C(c1ccc(S(=O)(=O)NCc2ccco2)cc1)N1CCN(Cc2ccc3c(c2)OCO3)CC1	16µM*	?	-6%	-17%	-10
